# RXFP1 ag: agonists of human relaxin receptor RXFP1; hit rate 0.3% among 370,000; AID 2676; Q9HBX9; HEK293T-RXFP1 cAMP TR-FRET, 30 min; response scale: percent of porcine relaxin response, buffer zero; Potency, µM (highest dose often 57.5 µM), actives largely listed as activators; active = well fitted activation curve with a large enough effect; inconclusive = small, poorly fitted or top-dose-only effect; also: nearly all actives have a fitted effect of over 60% in size
# Target sequence (Q9HBX9 whole entry, looked up): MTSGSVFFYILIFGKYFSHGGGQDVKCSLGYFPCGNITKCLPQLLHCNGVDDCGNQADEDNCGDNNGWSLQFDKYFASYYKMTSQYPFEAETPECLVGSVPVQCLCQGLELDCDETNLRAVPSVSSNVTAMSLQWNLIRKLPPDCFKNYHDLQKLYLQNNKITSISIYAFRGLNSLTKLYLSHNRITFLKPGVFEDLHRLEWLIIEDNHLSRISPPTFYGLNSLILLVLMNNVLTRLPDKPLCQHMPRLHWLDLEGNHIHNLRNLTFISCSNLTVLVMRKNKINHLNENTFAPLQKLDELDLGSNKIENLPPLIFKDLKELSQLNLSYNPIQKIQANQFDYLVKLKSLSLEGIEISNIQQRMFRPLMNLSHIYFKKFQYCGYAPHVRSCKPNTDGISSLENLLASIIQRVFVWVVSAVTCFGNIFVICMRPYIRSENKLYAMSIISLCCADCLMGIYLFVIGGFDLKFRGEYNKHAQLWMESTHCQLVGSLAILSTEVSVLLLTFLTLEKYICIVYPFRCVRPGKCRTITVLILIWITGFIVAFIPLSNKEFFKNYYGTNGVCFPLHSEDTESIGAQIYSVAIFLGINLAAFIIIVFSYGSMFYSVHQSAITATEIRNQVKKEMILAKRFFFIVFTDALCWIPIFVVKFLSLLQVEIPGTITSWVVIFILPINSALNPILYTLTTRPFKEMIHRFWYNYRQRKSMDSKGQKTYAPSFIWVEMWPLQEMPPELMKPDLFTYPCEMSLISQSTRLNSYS
#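 Agonist response is measured as cAMP accumulation in an RXFP1-transfected HEK293T line under PDE4 inhibition. Values are scaled between buffer-only and 29 nM porcine relaxin, and EC50s come from standard Hill equation fits.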
# pAkt inh: blocks phosphorylation of Akt; Neuro2A IGF-stimulated pAkt S473 HTRF, 20 min; stronger effect = lower value; hit rate 0.32% among 360,000; activity change, % for hits at 50 µM; in the data active = activity change below about -80%; inconclusive = mostly about -51% to -80%
#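 Neuro2A cells (4,500/well, DMEM with 0.5% FBS) were treated with compound at a single 50 µM final concentration, stimulated with 6 nM IGF for 20 min at 37 °C, and lysed. Phospho-Akt Ser473 was read by HTRF as 665/615 ratio ×10^4.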
# RXFP1 antagonist: RXFP1 (human) relaxin receptor antagonism | hit rate 0.59% among 350,000 | AID 1259400 | Q9HBX9 | activity change, negative = inhibition, % at 57.5 µM | HEK293-RXFP1, relaxin-stimulated cAMP HTRF, 30 min; stronger effect = lower value;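 active = activity change of -60% or lower, but not beyond a set lower limit; inconclusive = change between -60% and -40%, or beyond the set limit; inactive = change above -40%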
# gsp agonist: agonists of gsp mutant (McCune-Albright syndrome) | gsp mutant cells, cAMP HTRF, 30 min | hit rate 0.13% among 340,000 | Potency, µM (doses to about 76.9 µM), usual class: activators; active = well fitted activation curve with a large enough effect; inconclusive = small, poorly fitted or top-dose-only effect, or another doubt; inactive = no such curve, though single readings can be large or run the other way; cell line not stated here;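 also: phosphodiesterase inhibitor Ro 20-1724 added with compounds to block cAMP breakdown; nearly all actives have a fitted effect of over 60% in size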
#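 Cells in DMEM/10% FBS with G418 were pretreated with compounds in DMSO plus […] (300 uM stock) for 30 min at 37C. cAMP was measured by HTRF (cAMP-d2 plus anti-cAMP antibody-K) after 30 min at room temperature.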
# gsp antagonist: gsp mutant antagonism | gsp-mutant cells, cAMP HTRF, 30 min | hit rate 0.4% among 340,000 | Potency, µM (doses to about 76.9 µM), usual class: inhibitors; calls by dose curve; cell line not stated here;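 also: intracellular cAMP measured with PDE inhibitor Ro 20-1724 present during compound exposure; nearly all actives have a fitted effect of over 65% in size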
#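 HTRF cAMP measurement after 30 min RT detection following 30 min, 37C compound treatment alongside […] (added as 300 uM solution) in G418-selected cells seeded at 2000/well and grown 16–24 h.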
# Numbers stand for hits; i = inactive; ? = inconclusive; nt = not tested or not shown; + = active, no number; [ ] = another dose, or the depositor's remark. Hits are enriched below; roughly 1.2% of the tested compounds scored in any of these assays.
SMILES,RXFP1 ag,pAkt inh,RXFP1 antagonist,gsp agonist,gsp antagonist
Cc1onc(-c2ccccc2Cl)c1C(=O)NCc1ccccn1,i,i,i,i,i
CCCCOC(=O)c1ccc(NC(=O)CSc2nc3c(c(=O)[nH]2)CCCC3)cc1,i,nt,i,nt,nt
Cc1ccc(OCCSc2nc3ccccc3n2CC(=O)N2CCOCC2)cc1,i,nt,nt,nt,nt
CC(=O)Nc1ccc(NC(=O)CSc2nnc3ccc(-c4ccccn4)nn23)cc1,i,i,-106,i[15.4 µM],i
COC(=O)CCCCC(CCSS/C(CCO)=C(\C)N(C=O)Cc1cnc(C)nc1N)SC(C)=O (configuration not stated),nt,nt,i,nt,nt
COc1ccc(-c2csc(NC(=O)CSc3n[nH]c(N)n3)n2)cc1,i,i,i,i[15.4 µM],i
O=C(c1ccccc1F)N1c2ncnn2C2(CCCCC2)[C@@H]2CCCC[C@@H]21,i,nt,i,nt,nt
Cc1ccc(Cl)cc1-n1nnc(-c2nc(-c3ccc4c(c3)OCO4)no2)c1C,i,nt,i,nt,nt
CCCCNC(=O)CSc1nc2cc3c(cc2c(=O)n1CCC(=O)NCCc1ccc(OC)c(OC)c1)OCO3,i,i,i,i[15.4 µM],i
CN1CCc2c(sc(NC(=O)CSc3ccc(F)cc3)c2-c2nc3ccccc3s2)C1,i,nt,-96,nt,nt
CCC(C)NC(=O)Cn1c(=O)c2cccn2c2ccc(F)cc21 (configuration not stated),i,nt,i,nt,nt
CCOC(=O)c1ccc2c(c1)N(Cc1cccc([N+](=O)[O-])c1)C(=O)c1ccccc1S2,i,nt,nt,nt,nt
COc1ccc(NC(=O)Cn2nc(C)c3c(C)n(-c4ccccc4)nc3c2=O)cc1OC,i,nt,i,nt,nt
O=C(Nc1cccc(NC(=O)c2ccccc2Cl)c1)c1ccc([N+](=O)[O-])o1,i,i,i,i,40µM
O=C(Cc1ccccc1)Nc1nc(-c2cccc([N+](=O)[O-])c2)cs1,i,i,i,i,i
Cc1oc2ncn(CC(C)C)c(=O)c2c1C(=O)NCCCN(Cc1ccccc1)C(C)C,i,nt,nt,nt,nt
CSc1nsc2nc(=O)c(/C=C3\C=Nc4ccccc43)c(N)n12,i,i,i,i,32µM
COc1cc(/C=N/NC(=O)c2ccccn2)ccc1OC(=O)c1ccccc1Br,i,i,-97,i[15.4 µM],?
CCc1ccc(CN(Cc2ccco2)C(=O)COc2ccccc2Cl)cc1,i,nt,-61.4,nt,nt
O=C(CP(=O)(c1ccccc1)c1ccccc1)N/N=C/c1cc(Br)cc(Br)c1O,i,i,-71,i[15.4 µM],i
COc1ccc(-n2c(SCC(=O)c3ccc(Cl)cc3)nc3c([nH]c4ccccc43)c2=O)cc1,i,nt,nt,nt,nt
COc1ccc(N2C(=O)CCSC23C(=O)N(Cc2ccc(F)cc2)c2ccccc23)cc1 (configuration not stated),i,nt,-82,nt,nt
COC(=O)c1cc(NC(=O)CSc2nc(C)cc(=O)[nH]2)cc(C(=O)OC)c1,i,-106%,i,i,?
O=C(O)CCNc1cc(N2CCN(C(=O)c3ccco3)CC2)c2noc3c2c1C(=O)c1ccccc1-3,i,i,-75,i[15.4 µM],?
Cc1ccc(N(C)C(=O)c2ccc3c(Cl)c4c(nc3c2)CCC4)cc1C,i,i,-89,i,?
SMILES,RXFP1 ag,pAkt inh,RXFP1 antagonist,gsp agonist,gsp antagonist
COc1cccc(OCCSc2nnc3sc4ccccc4n23)c1,i,-112%,i,i,i
CCOC(=O)c1c(NC(=O)CSc2n[nH]c(CNc3ccccc3)n2)sc(C)c1C,i,?,?,i,i
Cc1cc(C)cc(NC(=O)c2cccc(N3CCCS3(=O)=O)c2)c1,i,nt,i,nt,nt
COc1ccc(C2=NOC(Cn3nc(C(=O)NCc4ccc(C)cc4)cc3-c3ccccc3)C2)cc1 (configuration not stated),i,i,nt,i,i
Cc1ccc(-n2ncc3c(NC4CCCCC4)ncnc32)cc1,i,nt,i,nt,nt
O=C(COc1ccc2c(c1)oc(=O)c1ccccc12)NCCCN1CCOCC1,i,i,i,i,+
O=C(O)c1cccc(NC2=C(Cl)C(=O)c3ccccc3C2=O)c1,i,i,i,?,50µM
Cc1[nH]n(-c2ccccc2)c(=O)c1/C=C1/C=c2ccccc2=N1,i,i,i,i[15.4 µM],i
Cc1ccccc1-c1nc(CS(=O)(=O)CC(=O)NC2CC2)c(C)o1,i,i,-78,i,i
COC(=O)c1cc(Br)ccc1NC(=O)Nc1ccc(C)cc1,nt,-115%,i,i,i
OC(COc1ccc(Cl)cc1)CN1CCC(Cc2ccccc2)CC1 (configuration not stated),i,i,i,i,i
Cc1ccc(N2CCN(C(=O)c3cnc(N4CCCCC4)c4ccccc34)CC2)c(C)c1,i,nt,-70,nt,nt
CCCS(=O)(=O)c1ncc(Cl)c(C(=O)N2CCN(c3ccc(OC)cc3)CC2)n1,i,nt,?,nt,nt
CCOc1ccc(C(C(=O)NCC2CCCO2)N(C(=O)c2snc(C(N)=O)c2N)c2cccc(F)c2)cc1 (configuration not stated),i,i,-91,i,?
O=[N+]([O-])c1cccc(-c2csc(N/N=C/c3cccc(O)c3)n2)c1,i,i,-67,i[15.4 µM],i
Cc1ccc(Cn2ccc(=O)c(OCc3ccccc3)c2C)cc1,i,i,i,i,i
Cc1c(C(=O)Nc2cccc(Cl)c2)c2ccccn2c1CCc1ccncc1,i,i,i,i[15.4 µM],28µM
CCCn1c(SCC(=O)Nc2ccc(NC(C)=O)cc2)nc2c1c(=O)n(C)c(=O)n2C,?,i,i,18µM,i
CCc1ccc(CN(Cc2ccco2)C(=O)c2ccc(OC)cc2)cc1,i,nt,-63.3,nt,nt
OCCCNCc1ccc(N(c2ccccc2)c2ccccc2)cc1,i,i,-69,?,i
O=C(N/N=C/c1ccc(OC(F)F)cc1)c1ccc(CSc2nc3ccccc3[nH]2)cc1,i,i,?,i[15.4 µM],8.91µM
COc1ccc(S(=O)(=O)NCCSCc2cccs2)cc1,i,i,i,i,32µM
Cc1c(CCNC(=O)C(C)(C)C)sc2nc(-c3ccc(F)cc3)nn12,i,nt,i,nt,nt
